High-throughput results from PubChem BioAssay.
PTHR1 ag: activates the human parathyroid hormone receptor PTHR1. Q03431. HEK293 GP2 PTHR1 cells, GloSensor cAMP luminescence, 1 h. Potency, µM (top dose mostly 115 µM), for inactives: top-dose activation, usual class: activators. actives 0.075% (n = 410,000). AID 743266; further: potency means the concentration at half of the fitted maximal effect; nearly all actives have a fitted effect of over 55% in size
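HEK-293-derived GP2 cells expressing PTHR1 and a GloSensor cAMP reporter, 3,000/well, plated overnight, given luciferin plus IBMX (each 0.5 mM as added) for 1 h at 37 °C, then compound for 1 h at 37 °C. Luminescence was read after 15 min at room temperature.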
LDHA block: LDHA (human) enzyme inhibition | P00338 | purified LDHA, NADH/diaphorase-resazurin fluorescence; active compounds read low | activity change, % (values are at about 110 or 230 µM) | actives 0.15% (n = 480,000) | AID 1347041; in the data active means activity change below about -30%; inconclusive means mostly about -25% to -30%;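 further: plate controls were DMSO wells for no effect and wells without enzyme for full effect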
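LDH5 2 nM; NADH 0.06 mM, pyruvate 0.2 mM; 200 mM Tris pH 7.4, EDTA, Tween-20; 5 min RT. Detection: diaphorase 0.133 mg/mL + resazurin 37 µM, fluorescence ex540/em590 at 0 and 20 min; normalized to enzyme-free and DMSO wells.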
BRCA1 expr up: increases BRCA1 expression; Potency, µM (top dose mostly 46.1 µM), for the others: at the highest dose activation, usual class: activators; actives 1.1% (n = 380,000); MCF7-BRCA1-FFLuc reporter, luminescence, 48 h; response scale: scaled: vehicle 0%, 10 µM genistein 100%; further: potency means the concentration at half of the fitted maximal effect; nearly all actives have a fitted effect of over 80% in size
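First, MCF7-BRCA1-FFLuc cells (2000/well) attach for 2 h; next, compounds are pin-added and incubated 48 h at 37 °C; finally, luciferase reagent is added and luminescence read after 15 min.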
RGS4 inh: human RGS4 inhibition | P49798 | Transcreener GDP fluorescence polarization, RGS4-accelerated GTP hydrolysis | Potency, µM (highest dose often 114 µM), without a hit: at the highest dose activity change, negative = inhibition, usual class: inhibitors | actives 0.039% (n = 390,000); further: potency means the concentration at half of the fitted maximal effect; on the % scale 0 is the no-effect control and ±100 the full control effect; nearly all actives have a fitted effect of over 75% in size
Target sequence (P49798 whole entry, looked up): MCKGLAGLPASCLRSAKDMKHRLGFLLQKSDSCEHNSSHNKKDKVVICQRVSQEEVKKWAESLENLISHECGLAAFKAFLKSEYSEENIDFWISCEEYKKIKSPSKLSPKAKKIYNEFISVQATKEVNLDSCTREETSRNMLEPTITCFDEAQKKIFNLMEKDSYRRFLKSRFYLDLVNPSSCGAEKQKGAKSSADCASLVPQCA
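MLSMR compounds (23 nl, pin-transferred) preincubated 10 min at room temperature with a 500nM (2x) first reagent, then RGS4 at 900nM (2x) plus Transcreener GDP mix added; fluorescence polarization (620/688 nm) read before and after 90 min at 30 °C.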
p53 reactivation: restores transcriptional activity of mutant p53 | H1299 p53-A138V BP100-luciferase reporter, luminescence, 24 h | Potency, µM (titrated, usually from 92.2 µM), for inactives: at the highest dose activity change, positive = activation, hits mostly activators | actives 0.063% (n = 320,000); further: potency means the concentration at half of the fitted maximal effect; % of control where 0% means no effect; nearly all actives have a fitted effect of over 45% in size
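p53-null H1299 cells stably carrying temperature-sensitive p53-A138V and a BP100-luciferase reporter were pinned with compounds (4-point, 1:5 series) and held 24 hrs at 37 deg C. Luminescence was read 10 min after detection reagent.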
Starred values were filed as active, the others as inactive; i = inactive; ? = inconclusive; / = no result shown; ! = a repeat was not active; [ ] = another dose, or the depositor's remark. Hits are enriched below; roughly 1.1% of the tested compounds scored in any of these assays. Unless noted, the call rests on the fitted dose curve; in most records, active means well fitted curve in the direction sought with a large enough effect; inconclusive means small, poorly fitted or top-dose-only effect, or another doubt; inactive means no such curve, though single readings can be large; an effect the other way counts as inactive or inconclusive.

SMILES	PTHR1 ag	LDHA block	BRCA1 expr up	RGS4 inh	p53 reactivation
CCc1nnc(NC(=O)c2cccc(NC(=O)C(C)C)c2)s1	i	-3	11µM*	2%	6%
O=C1CCC(C(=O)OC2CCOC2=O)=NN1 (configuration not stated)	/	3	/	/	/
COc1ccc(C)c2sc(=NC(=O)c3ccccc3)n(C)c12	-32%	-6	54%	5%	8%
CCN(CC(=O)NC(C)C)Cc1nc(-c2cccs2)oc1C	/	3	/	/	/
Cc1ccc(C(=O)Nc2ccc(Cl)cc2C(F)(F)F)c(Cl)c1	-3%	-3	?	-5%	?
Cc1ccc(NC(=O)c2ccc3c(c2)NC(=O)CS3)nc1	-16%	-3	7.9µM*	-39%	20%
COc1ccc(C(=O)N2CCCC(c3nc(-c4ccc(C)o4)no3)C2)cc1OC (configuration not stated)	-29%	1	2%	4%	-8%
Cc1cccc(C(=O)OCC(=O)c2ccc3c(c2)OCO3)c1O	-50%	-1	6.3µM*	10%	?
COc1cccc(Nc2ncnc3ccccc23)c1	i	-7	11µM*	2%	?
O=C(Nc1sc2c(c1C(=O)O)CCCCC2)c1ccccc1	-35%	-15	-15%	-45%	2%
Cc1cc(C)cc(NC(=O)c2ccc3c(c2)NC(=O)CS3)c1	/	0	/	/	/
O=C(Nc1ccc(O)cc1C(=O)O)c1ccc2c(c1)C(=O)N(Cc1ccco1)C2=O	i	-14	-2%	-13%	8%
O=C(N/N=C/c1cc2c(cc1Br)OCO2)c1ccccn1	-4%	-3	7.9µM*	-14%	-6%
CNC(=S)Nc1cccc2[nH]ncc12	-37%	0	1%[1.84 µM]	-2%	7%
C=CCn1c2ccccc2c(=O)c2cc(C#CC3(O)CCCCC3)ccc21	-1%	0	?	-7%	/
CC1CCN(CCc2nc3cc(NC(=O)Nc4ccccc4)ccc3n2C)CC1	i	-2	14µM*	18%	?
COc1ccc(CN2CCN(Cc3cccc(OC)c3OC)CC2)cc1	/	0	/	/	/
COc1ccc(C(=O)Oc2ccc3c(=O)c(Oc4ccc(C(C)(C)C)cc4)coc3c2)cc1OC	/	3	/	/	/
O=[N+]([O-])c1c(Nc2cccc(Cl)n2)ccc2nonc12	/	7	/	/	/
CCOc1ccc(/C=N/OCC(=O)Nc2ccc(OCc3ccccc3)cc2)cc1OC	-5%	-2	7.9µM*	-21%	14%
COc1ccc(Nc2cc(C)c3c(O)cccc3n2)cc1	i	3	?	5%[11.4 µM]	27%
Cc1ccc(CNC(=O)N2CCCC(C(F)(F)F)C2)cc1 (configuration not stated)	/	1	/	/	/
COC(=O)c1cc2c(=O)c3ccccc3oc2nc1C	-7%	-2	71%	-12%	18%
COc1ccc(NC(=O)C(C)N2CCN(C)CC2)cc1 (configuration not stated)	i	-24	24%	-10%[56.9 µM]	0%
CN(C)/C=C/C(=O)c1ccc(-n2cccc2)cc1	-5%	-1	7.9µM*	-9%	16%
SMILES	PTHR1 ag	LDHA block	BRCA1 expr up	RGS4 inh	p53 reactivation
Clc1ccc(-c2cc(COc3ccccc3)on2)cc1	-2%	-4	10µM*	13%	22%
COc1cccc(C(=O)Nc2nnc(-c3ccccc3)s2)c1OC	i	1	1.8µM*	-19%	14%
COc1ccc(/C=C/C(=O)Nc2ccccc2C(F)(F)F)cc1	i	1	3.2µM*	-17%	14%
Cc1cc(C(C)(C)C)ccc1OCCN(C)C	i	-31*	-6%	11%	7%
COc1cccc2cc(NC(=O)C3CCCCC3)c(=O)oc12	-55%[57.5 µM]	-5	6.3µM*	0%	15%
COc1ccccc1NC(=S)N/N=C/c1ccc(O)cc1	-28%	-9	3.2µM*	0%	?
O=C(Nc1ccc(F)cc1)c1ccccc1	-11%[57.5 µM]	-3	11µM*	5%	16%
CN(C)S(=O)(=O)c1cccc(-n2sc3ccccc3c2=O)c1	-10%	-43*	52%	-124%	-2%
COc1ccccc1/C=C/C=N/n1c(-c2cc(C)[nH]n2)n[nH]c1=S	i	-3	-27%	-34%	1%
Cc1occc1-c1nnc(SCC(=O)N(C)c2ccccc2)o1	i	-3	11%	-2%	14%
CCCOC(=O)c1ccc(NC(=O)c2cnccn2)cc1	-11%[57.5 µM]	-2	10µM*	12%	?
CCOc1ccc(-c2nc(CSc3nnc(N)s3)cs2)cc1OC	-21%	-3	38%	-46%	7%
O=C(CSc1cccc[n+]1[O-])Nc1cc2c(cc1Cl)C(=O)c1ccccc1C2=O	i	9	10µM*	-44%	?
CSc1ccc(CN2CCC(N3CC(C)OC(C)C3)CC2)cc1 (configuration not stated)	i	-24	-5%	-11%	1%
CC1(C)CC(N2CCOCC2)=CC(=[N+]2CCOCC2)C1	i	-10	0%	-48%	-1%
O=C(Cc1sc(Nc2ccccc2)nc1-c1ccccc1)NCc1ccccc1	-2%	-7	-42%	29%	40µM*
CN(CC(=O)NC(C)(C)C)C(=O)c1ccc2ccccc2n1	/	-33*	/	/	/
Cc1nn(-c2ccccc2)c(C)c1/C=N/NC(=O)CSc1nnc(SCc2ccccc2Cl)s1	i	-11	13µM*	-1%	18%
N#Cc1ccc(/C=C/C(=O)c2ccc3c(c2)OCCO3)cc1	/	6	/	/	/
O=C(NCC1CC1)Nc1ccc(Cl)cc1	-12%	-1	10µM*	14%	?
COc1ccc(C(=O)N2N=C(c3ccccc3)CC2(O)C(F)(F)F)cc1 (configuration not stated)	-29%	0	-1%	-15%	-4%
O=C(COc1cc(OCC(=O)N2CCNC2=O)c(Cl)cc1Cl)N1CCNC1=O	/	4	/	/	/
COc1ccc(Cl)cc1NC(=O)Cn1nc(-c2ccc(C)c(C)c2)ccc1=O	/	-4	/	/	/
Cc1ccc(C(=O)Nc2nccs2)s1	10%	-3	11µM*	-1%	?
CC(=O)c1ccc(NC(=S)NCCc2ccccn2)cc1	i	-4	10µM*	0%	?
SMILES	PTHR1 ag	LDHA block	BRCA1 expr up	RGS4 inh	p53 reactivation
O=c1cc(-c2ccsc2)oc2ccc(-c3ccc4cc[nH]c4c3)cc12	-19%	-4	5.6µM*	?	15%
CCOC(=O)N/N=C\c1ccccc1OC/C=C/c1ccccc1	-15%	-6	4µM*	14%	13%
Cc1cnc(NC(=O)C(C)N2CCN(C)CC2)s1 (configuration not stated)	5%	-31*	-2%	36%	-1%
O=C(OCc1ccccc1)c1ccccc1	-42%	-3	2%	18%	/
Cc1ccc2c(c1)sc1nc(=O)n(-c3ccc(Cl)cc3)c(=O)n12	i	-13	-42%	6%	?
Brc1ccc(-c2nc(-c3cccnc3)no2)o1	i	-3	4µM*	-11%	?
COc1cc(/C=N/N=C2/NC(=O)C(CC(=O)O)S2)ccc1OCc1ccc(Cl)cc1 (configuration not stated)	-25%	-6	4µM*	-2%	?
